BaF3 tox = reduces parental Ba/F3 cell viability, JAK2V617F counter-screen; AID 1486; CellTiter-Glo ATP luminescence; hit rate 1.1% among 220,000; inhibition, % at 5.6 µM;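 active = inhibition above a per-campaign cutoff, the mean inhibition of all tested compounds plus 3 SD, cut at about 27% in these data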;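 note: 0% = DMSO wells and 100% = JAK Inhibitor I control wells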
Ba/F3 V617F tox = loss of viability in JAK2V617F-driven Ba/F3 cells | Ba/F3 EpoR-JAK2V617F viability, ATP luminescence | inhibition, % at 5.6 µM | hit rate 1.1% among 220,000;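 active = inhibition above the campaign mean plus 3 SD over all tested compounds, cut at about 24% in these data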;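 note: cytokine-independent growth of Ba/F3 cells driven by EpoR plus mutant JAK2; 0% = DMSO-treated cells and 100% = JAK inhibitor I control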
APP transl inh = APP translation inhibition; SH-SY5Y APP 5'UTR-luciferase reporter, luminescence; inhibition, % at 2 µM; hit rate 0.82% among 190,000; AID 1285;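 active = inhibition above a set limit, derived from the sample mean plus 3 SD, cut at about 45% in these data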
KLF5 inhibitor = suppresses KLF5 promoter-driven expression | hit rate 0.23% among 290,000 | AID 1700 | DLD-1 KLF5 promoter-luciferase reporter, luminescence | inhibition, % at 5 µM;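 active = inhibition above a per-plate limit of that plate's mean compound inhibition plus 3 SD, cut at about 60% in these data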;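 note: 0% = DMSO wells and 100% = LY294002 at 200 µM; higher means less KLF5 promoter-driven luciferase light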
IEC-6 tox = counter-screen for KLF5 inhibitors: cytotoxicity in IEC-6 cells; IEC-6 cytotoxicity, luminescence viability; inhibition, % at 5 µM; hit rate 0.78% among 290,000; AID 1825; in the data active = inhibition above about 22%;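 note: 0% = plate median of test compound wells and 100% = cytotoxic reference compound wells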
BaF3 tox 2 = counter-screen for JAK2V617F inhibitors: parental Ba/F3 viability inhibitors; shares compounds with Ba/F3 V617F tox; CellTiter-Glo luminescence; cells kept alive by added IL-3; inhibition, % at 5.6 µM; hit rate 31% among 580;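 active = cell growth inhibition above the hit limit set in the earlier mutant JAK2 cell screen, cut at about 27% in these data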;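 note: plate controls were DMSO-treated cells for no effect and JAK Inhibitor I control wells for full effect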
JAK2V617F confrm = Ba/F3 EpoR-JAK2V617F viability loss, confirmation | shares compounds with Ba/F3 V617F tox | CellTiter-Glo luminescence | inhibition, % at 5.6 µM | hit rate 66% among 580 | AID 1521;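 active = mean inhibition above the hit cutoff derived in the earlier primary screen, cut at about 25% in these data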;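 note: 0% = DMSO-treated cells and 100% = JAK inhibitor I control wells; higher means lower luminescence from reduced cell ATP and viability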
Numbers without * were called inactive; · = no result given. Only some compounds are listed: those with a hit (about 1.8% of all), similar ones and a draw of the others.

SMILES | BaF3 tox | Ba/F3 V617F tox | APP transl inh | KLF5 inhibitor | IEC-6 tox | others
Oc1cccc2cccnc12 | · | · | · | 30 | 37*
CN1CCN(c2ccc(S(C)(=O)=O)cc2[N+](=O)[O-])CC1 | 3 | -1 | -15 | -25 | 2
C[N+]1=C(/C=C/Nc2ccccc2)C(C)(C)c2ccccc21 | 61* | 59* | -16 | -7 | 5
O=c1[nH]c(=O)n(C2CCCCC2)c(O)c1C1NCCc2ccccc21 (configuration not stated) | 5 | -1 | 5 | -8 | 2
C/C(=C\c1ccc(N(C)C)cc1)[N+](=O)[O-] | -1 | 32* | 32 | -6 | -3 | BaF3 tox 2=-3;JAK2V617F confrm=74*
O=S1(=O)CC2(N3CCOCC3)CCCCC21 (configuration not stated) | 9 | 2 | -19 | -19 | 2
CC1(C)C[C@H]2C=C(C=O)[C@]3(C=O)C[C@]3(C)[C@H]2C1 | 6 | 63* | 96* | 16 | 1 | BaF3 tox 2=103*;JAK2V617F confrm=100*
Nc1ccc(C2(c3ccc(N)cc3)CN3CCC2CC3)cc1 | 3 | 1 | -4 | 6 | 4
COC(=O)c1ccccc1-n1c(C)nc2ccccc2c1=O | 5 | -3 | -14 | -7 | 2
C[C@H]1CCC[C@@H](O)CCC/C=C/c2cc(O)cc(O)c2C(=O)O1 | 4 | 3 | 3 | -2 | 4
CN(C)c1ccc(/C=C/[N+](=O)[O-])cc1 | 7 | 1 | -15 | -7 | -9
CCCNc1nc(OC)nc(N2CC3CC(C2)c2cccc(=O)n2C3)n1 (configuration not stated) | 8 | -1 | 3 | -8 | -3
CN1C(=O)c2ccccc2NC(=O)C1Cc1ccccc1 (configuration not stated) | -3 | -2 | 12 | -27 | -2
COc1ccc(-c2nn(CCC#N)cc2C(=O)NCc2ccccc2)cc1OC | · | · | · | -25 | -9
O=P(C(Cl)Cl)(N1CCCCC1)N1CCCCC1 | 3 | 0 | -1 | -43 | -5
C=CCN1C(=O)NC(=O)/C(=C/C=C/c2ccccc2)C1=O | 10 | 4 | 74* | -10 | -2
CCOC(=O)c1ccc2c(c1)n(Cc1ccccc1)c(C)[n+]2CC | 27* | 18 | -41 | -20 | -5
Fc1cccc(C2NCCc3[nH]cnc32)c1 (configuration not stated) | 4 | 2 | 2 | 1 | 2
O=C(Nc1ccccc1)N1CCC2(CC1)OCCO2 | 6 | 30* | -17 | -23 | 0 | BaF3 tox 2=-7;JAK2V617F confrm=-10
c1ccc2[nH]c(CCNC3CCCCC3)nc2c1 | 1 | 49* | -2 | -11 | -6 | BaF3 tox 2=-1;JAK2V617F confrm=-2
O=C(/C=C/c1c[nH]c2ccccc12)c1c(O)n(CCc2ccccc2)c(=O)[nH]c1=O | 34* | -1 | · | 16 | 1
O=C(O)c1[nH]c(=O)[nH]c(=O)c1F | 5 | 64* | · | 7 | -1 | BaF3 tox 2=20;JAK2V617F confrm=67*
CCC1(C(=O)c2ccc(C)cc2)C2c3ccccc3OC(=O)C21C(=O)O (configuration not stated) | 3 | 3 | · | 18 | 4
Nc1ccccc1-[n+]1c(-c2ccccc2)cc(-c2ccccc2)cc1-c1ccccc1 | 52* | 49* | · | 7 | 11
CCN(CCO)c1ccc(N=Cc2c(O)n(C)c(=S)[nH]c2=O)cc1 | -1 | 6 | · | -28 | -6
CC[N+]12CCC(CC1)C(=C(c1ccccc1)c1ccccc1)C2 | 29* | 9 | -6 | 15 | -1
C[N+]12CCC(CC1)C(=C(c1ccccc1)c1ccccc1)C2 | 24 | 5 | 1 | -18 | -5
Cc1cc(OC(C)C(=O)NCC2CCC(C(=O)O)CC2)c2c3c(c(=O)oc2c1)CCC3 (configuration not stated) | · | · | · | -1 | 2
